The target in assay [1] is human Matrix Metalloproteinase-7 (MMP7), MMP7 (gene 4316) (UniProt P09237). The assay can be described thus: NVS_ENZ_hMMP7: NovaScreen (NVS) Enzymatic Assay for human Matrix Metalloproteinase-7 (MMP7) (AID 2283183). Summed up:
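Cell-free fluorescence enzymatic assay read 1 h after compound addition, activity loss analyzed against DMSO. Primary duplicate testing at 25 uM; compounds meeting threshold rerun in singleton concentration-response up to 50 uM.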

Assay [2] concerns the target human Matrix Metalloproteinase-2 (MMP2), MMP2 (gene 4313) (UniProt P08253). The experiment in a line: NVS_ENZ_hMMP2: NovaScreen (NVS) Enzymatic Assay for human Matrix Metalloproteinase-2 (MMP2) (AID 2283184). The method, boiled down: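 Cell-free recombinant MMP2 activity with a fluorescent substrate, read 1 h after dosing. Primary screen in duplicate at 25 uM; actives then run in concentration series; loss of signal fitted versus DMSO.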

Assay [3] deals with human Matrix Metalloproteinase-3 (MMP3), MMP3 (gene 4314) (UniProt P08254). The assay can be described thus: NVS_ENZ_hMMP3: NovaScreen (NVS) Enzymatic Assay for human Matrix Metalloproteinase-3 (MMP3) (AID 2283185). The method, boiled down: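 Cell-free recombinant human MMP3 activity, fluorescence intensity read 1 h after dosing. Primary screen duplicate at 25 uM, actives retested in concentration series; loss of signal vs DMSO baseline.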

Assay [4] concerns the target human Mitogen- and Stress-activated Protein Kinase-1 (Msk1), RPS6KA5 (gene 9252) (UniProt O75582). The experiment in a line: NVS_ENZ_hMsk1: NovaScreen (NVS) Enzymatic Assay for human Mitogen- and Stress-activated Protein Kinase-1 (Msk1) (AID 2283187). Summed up: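 Recombinant kinase with fluorescent substrate; product separated by electrophoretic mobility shift, read 1 h after dosing. Screened in duplicate at 25 uM; hits (e.g. ≥30% inhibition) tested in concentration–response up to 50 uM. DMSO baseline.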

Assay [5] addresses human Phosphodiesterase 4A1 (PDE4A1), PDE4A (gene 5141) (UniProt P27815). The assay can be described thus: NVS_ENZ_hPDE4A1: NovaScreen (NVS) Enzymatic Assay for human Phosphodiesterase 4A1 (PDE4A1) (AID 2283191). The method, boiled down:
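Cell-free recombinant human PDE4A1 with fluorescent substrate; product separated by electrophoretic mobility shift, 1 h. Screened at 25 uM, then up to 50 uM in concentration-response; loss of signal fitted against DMSO.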

The target in assay [6] is human Phosphodiesterase 5 (PDE5), PDE5A (gene 8654) (UniProt O76074). The experiment in a line: NVS_ENZ_hPDE5: NovaScreen (NVS) Enzymatic Assay for human Phosphodiesterase 5 (PDE5) (AID 2283194). Summed up:
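Recombinant human PDE5 with specific substrate, read 1 h after dosing by fluorescence with electrophoretic mobility-shift separation of substrate and product. Initial single-concentration duplicate screen at 25 uM, actives followed in concentration series; loss of activity versus DMSO.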

Assay [7] addresses human Phosphodiesterase 10 (PDE10), PDE10A (gene 10846) (UniProt Q9Y233). The assay can be described thus: NVS_ENZ_hPDE10: NovaScreen (NVS) Enzymatic Assay for human Phosphodiesterase 10 (PDE10) (AID 2283195). Summed up:
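PDE10A, cell-free; 1 h incubation; fluorescence intensity + electrophoretic mobility shift separating substrate/product; DMSO = baseline; 25 uM duplicate primary, CRC up to 50 uM.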

Assay [8] addresses Serine/threonine-protein phosphatase PP1-alpha catalytic subunit (Homo sapiens) (UniProt P62136). The experiment in a line: NVS_ENZ_hPPP1CA: NovaScreen (NVS) Enzymatic Assay for human Protein Phosphatase 1 Aatalytic subunit Alpha (PPP1CA) (AID 2283200). Summed up:
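Recombinant enzyme activity read by fluorescence with electrophoretic mobility shift separating substrate from product, 1.33 h after dosing; loss of signal vs DMSO baseline. Primary screen in duplicate at 25 uM; actives retested in concentration-response up to 50 uM.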

Assay [9] addresses human Protein Tyrosine Phosphatase Non-receptor Type 1 (PTPN1), PTPN1 (gene 5770) (UniProt P18031). The experiment in a line: NVS_ENZ_hPTPN1: NovaScreen (NVS) Enzymatic Assay for human Protein Tyrosine Phosphatase Non-receptor Type 1 (PTPN1) (AID 2283201). Summed up:
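Cell-free fluorogenic-substrate activity assay on recombinant enzyme, read 1.33 h after dosing by fluorescence and electrophoretic mobility shift; loss of signal vs DMSO baseline. Primary screen in duplicate at 25 uM, hits then run in concentration-response up to 50 uM.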

For assay [10], the target named is Tyrosine-protein phosphatase non-receptor type 11 (Homo sapiens) (UniProt Q06124). The experiment in a line: NVS_ENZ_hPTPN11: NovaScreen (NVS) Enzymatic Assay for human Protein Tyrosine Phosphatase Non-receptor Type 11 (PTPN11) (AID 2283202). Summed up:
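Recombinant human PTPN11 activity on a fluorescent substrate, with substrate/product separated by electrophoretic mobility shift; read 0.5 h after dosing, loss of signal vs DMSO. Duplicate 25 uM screen, then concentration-response up to 50 uM.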

Assay [11] concerns the target Tyrosine-protein phosphatase non-receptor type 12 (Homo sapiens) (UniProt Q05209). The experiment in a line: NVS_ENZ_hPTPN12: NovaScreen (NVS) Enzymatic Assay for human Protein Tyrosine Phosphatase Non-receptor Type 12 (PTPN12) (AID 2283204). Summed up: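 Single-concentration duplicates (25 uM) preceded singleton concentration-response up to 50 uM for chemicals passing threshold. Cell-free recombinant PTPN12 activity was read 1.33 h after dosing via fluorescence after mobility-shift separation; loss of signal versus DMSO.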

Assay [12] deals with Tyrosine-protein phosphatase non-receptor type 13 (Homo sapiens) (UniProt Q12923). The experiment in a line: NVS_ENZ_hPTPN13: NovaScreen (NVS) Enzymatic Assay for human Protein Tyrosine Phosphatase Non-receptor Type 13 (PTPN13) (AID 2283205). Summed up:
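Cell-free assay of recombinant human PTPN13 with a fluorescent substrate, product separated by electrophoretic mobility shift and read 0.5 h after dosing. Primary screen at 25 uM in duplicate, then concentration-response up to 50 uM. Loss of signal fitted against DMSO.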

The target of assay [13] is human Protein Tyrosine Phosphatase Non-receptor Type 4 (PTPN4), PTPN4 (gene 5775) (UniProt P29074). The assay can be described thus: NVS_ENZ_hPTPN4: NovaScreen (NVS) Enzymatic Assay for human Protein Tyrosine Phosphatase Non-receptor Type 4 (PTPN4) (AID 2283208). Summed up:
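Cell-free assay of PTPN4 expressed in Sf9 cells, using a fluorescent substrate with product separated by mobility shift; read 1.33 h after dosing. Single-point screen at 25 uM, then concentration-response up to 50 uM. Loss of signal relative to DMSO.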

In assay [14] the target is human Protein Tyrosine Phosphatase Non-receptor Type 9 (PTPN9), PTPN9 (gene 5780) (UniProt P43378). The experiment in a line: NVS_ENZ_hPTPN9: NovaScreen (NVS) Enzymatic Assay for human Protein Tyrosine Phosphatase Non-receptor Type 9 (PTPN9) (AID 2283209). Summed up:
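Sf9-expressed enzyme in a cell-free assay, fluorescence read 1.33 h after dosing with mobility-shift separation of substrate and product. Tested at 25 uM in duplicate, then up to 50 uM; signal loss versus DMSO.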

The target of assay [15] is human Phosphoinositide 3-kinase alpha (PI3Ka), PIK3CA (gene 5290) (UniProt P42336). The experiment in a line: NVS_ENZ_hPI3Ka: NovaScreen (NVS) Enzymatic Assay for human Phosphoinositide 3-kinase alpha (PI3Ka) (AID 2283196). Summed up:
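Enzyme activity as fluorescence after mobility-shift separation of substrate and product, 1 h reaction, recombinant human PI3Kα; concentration-response to 50 uM max for chemicals passing a 25 uM duplicate screen.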

Assay [16] deals with cAMP-dependent protein kinase catalytic subunit alpha (Homo sapiens) (UniProt P17612). The experiment in a line: NVS_ENZ_hPKA: NovaScreen (NVS) Enzymatic Assay for human Protein Kinase A (PKA) (AID 2283192). Summed up: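 Recombinant human PKA with specific fluorescent substrate, product separated by electrophoretic mobility shift, read 1 h after dosing. Primary screen at 25 uM in duplicate; actives then run in concentration-response up to 50 uM, activity relative to DMSO.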

The target in assay [17] is Tyrosine-protein phosphatase non-receptor type 14 (Homo sapiens) (UniProt Q15678). The experiment in a line: NVS_ENZ_hPTPN14: NovaScreen (NVS) Enzymatic Assay for human Protein Tyrosine Phosphatase Non-receptor Type 14 (PTPN14) (AID 2283206). Summed up:
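Cell-free recombinant human PTPN14 with fluorescent substrate, read 0.5 h after dosing by fluorescence and electrophoretic mobility shift separating substrate from product. Primary screen at 25 uM in duplicate; hits run to 50 uM maximum; loss of signal versus DMSO.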

Assay [18] deals with human Protein Tyrosine Phosphatase Non-receptor Type 6 (PTPN6), PTPN6 (gene 5777) (UniProt P29350). The experiment in a line: NVS_ENZ_hPTPN6: NovaScreen (NVS) Enzymatic Assay for human Protein Tyrosine Phosphatase Non-receptor Type 6 (PTPN6) (AID 2283210). Summed up: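 Cell-free assay with recombinant PTPN6 expressed in SF9 cells, fluorescent substrate, product separated from substrate by electrophoretic mobility shift; read 1.33 hours after dosing. Primary screen in duplicate at 25 uM, actives retested in concentration series; DMSO baseline.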

For assay [19], the target named is human Protein Phosphatase, Mg2+/Mn2+ Dependent 1A (PPM1A), PPM1A (gene 5494) (UniProt P35813). The experiment in a line: NVS_ENZ_hPPM1A: NovaScreen (NVS) Enzymatic Assay for human Protein Phosphatase, Mg2+/Mn2+ Dependent 1A (PPM1A) (AID 2283198). The method, boiled down: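 Cell-free recombinant PPM1A phosphatase assay with fluorescent substrate, read 1 h after dosing by electrophoretic mobility shift. Chemicals screened in duplicate at 25 uM, then in concentration-response up to 50 uM; loss of activity versus DMSO.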

Several values for one entry are separate records, joined by “and”; a condition that tells them apart may be missing. Equal values may be shown once. Results filed as inconclusive are left out. A structure can be active in one record and inactive in another. Activity calls are given as the source filed them. How the source made its calls: active means hit-call score of the fitted dose curve at least 0.9, where 1 is the maximum; inconclusive means response in the unintended direction; inactive means score below 0.9.

Among the data in PubChem BioAssay (EPA / NIEHS) are outcome and AC50 values, retold here.

Chain of human Phosphodiesterase 10 (PDE10), PDE10A (gene 10846) (Q9Y233 whole entry, looked up): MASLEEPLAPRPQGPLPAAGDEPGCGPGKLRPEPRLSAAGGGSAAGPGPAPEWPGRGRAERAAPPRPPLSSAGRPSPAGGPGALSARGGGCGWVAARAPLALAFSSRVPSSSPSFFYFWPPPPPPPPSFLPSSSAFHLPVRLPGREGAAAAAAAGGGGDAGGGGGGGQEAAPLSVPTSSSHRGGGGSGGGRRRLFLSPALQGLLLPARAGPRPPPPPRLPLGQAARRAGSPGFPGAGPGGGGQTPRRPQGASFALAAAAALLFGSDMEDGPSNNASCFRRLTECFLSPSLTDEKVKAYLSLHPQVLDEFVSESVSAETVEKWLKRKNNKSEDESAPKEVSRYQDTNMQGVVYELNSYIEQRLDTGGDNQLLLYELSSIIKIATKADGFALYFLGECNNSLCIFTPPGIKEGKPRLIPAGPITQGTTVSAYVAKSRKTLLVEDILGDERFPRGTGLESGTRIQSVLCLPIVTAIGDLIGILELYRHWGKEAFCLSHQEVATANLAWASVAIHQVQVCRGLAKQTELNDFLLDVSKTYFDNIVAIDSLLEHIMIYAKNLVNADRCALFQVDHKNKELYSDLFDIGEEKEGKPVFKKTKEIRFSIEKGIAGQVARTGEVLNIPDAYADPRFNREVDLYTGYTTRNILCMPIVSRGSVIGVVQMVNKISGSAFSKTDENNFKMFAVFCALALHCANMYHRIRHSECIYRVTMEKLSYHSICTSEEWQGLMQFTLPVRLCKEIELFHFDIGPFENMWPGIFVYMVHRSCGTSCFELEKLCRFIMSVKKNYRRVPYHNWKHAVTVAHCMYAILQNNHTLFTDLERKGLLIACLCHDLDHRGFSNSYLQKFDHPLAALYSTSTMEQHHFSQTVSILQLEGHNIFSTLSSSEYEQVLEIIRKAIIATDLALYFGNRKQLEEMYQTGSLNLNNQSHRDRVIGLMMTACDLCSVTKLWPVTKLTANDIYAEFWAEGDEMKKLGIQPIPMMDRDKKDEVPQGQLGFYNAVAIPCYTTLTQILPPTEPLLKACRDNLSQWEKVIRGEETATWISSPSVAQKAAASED
Chain of human Matrix Metalloproteinase-7 (MMP7), MMP7 (gene 4316) (P09237 whole entry, looked up): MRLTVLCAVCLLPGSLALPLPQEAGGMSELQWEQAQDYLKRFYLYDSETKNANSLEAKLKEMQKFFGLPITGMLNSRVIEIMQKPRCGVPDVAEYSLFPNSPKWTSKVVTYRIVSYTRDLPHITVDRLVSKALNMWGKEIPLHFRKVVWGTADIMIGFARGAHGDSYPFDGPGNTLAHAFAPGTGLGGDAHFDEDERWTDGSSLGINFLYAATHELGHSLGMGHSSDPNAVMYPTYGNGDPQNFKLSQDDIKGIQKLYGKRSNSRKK
Chain of human Matrix Metalloproteinase-3 (MMP3), MMP3 (gene 4314) (P08254 whole entry, looked up): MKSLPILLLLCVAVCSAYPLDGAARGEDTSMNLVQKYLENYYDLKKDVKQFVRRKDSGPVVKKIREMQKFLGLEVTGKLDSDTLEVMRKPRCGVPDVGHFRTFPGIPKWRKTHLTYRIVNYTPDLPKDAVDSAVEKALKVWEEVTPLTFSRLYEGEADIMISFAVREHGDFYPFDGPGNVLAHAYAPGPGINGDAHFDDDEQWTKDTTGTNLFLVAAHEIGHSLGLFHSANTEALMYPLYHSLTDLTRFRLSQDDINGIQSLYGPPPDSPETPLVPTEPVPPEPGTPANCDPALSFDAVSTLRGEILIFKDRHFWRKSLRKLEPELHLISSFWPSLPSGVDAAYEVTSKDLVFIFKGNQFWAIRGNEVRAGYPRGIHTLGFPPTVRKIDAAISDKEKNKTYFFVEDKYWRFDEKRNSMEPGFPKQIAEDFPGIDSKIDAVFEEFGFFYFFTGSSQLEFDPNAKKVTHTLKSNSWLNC
Chain of human Phosphoinositide 3-kinase alpha (PI3Ka), PIK3CA (gene 5290) (P42336 whole entry, looked up): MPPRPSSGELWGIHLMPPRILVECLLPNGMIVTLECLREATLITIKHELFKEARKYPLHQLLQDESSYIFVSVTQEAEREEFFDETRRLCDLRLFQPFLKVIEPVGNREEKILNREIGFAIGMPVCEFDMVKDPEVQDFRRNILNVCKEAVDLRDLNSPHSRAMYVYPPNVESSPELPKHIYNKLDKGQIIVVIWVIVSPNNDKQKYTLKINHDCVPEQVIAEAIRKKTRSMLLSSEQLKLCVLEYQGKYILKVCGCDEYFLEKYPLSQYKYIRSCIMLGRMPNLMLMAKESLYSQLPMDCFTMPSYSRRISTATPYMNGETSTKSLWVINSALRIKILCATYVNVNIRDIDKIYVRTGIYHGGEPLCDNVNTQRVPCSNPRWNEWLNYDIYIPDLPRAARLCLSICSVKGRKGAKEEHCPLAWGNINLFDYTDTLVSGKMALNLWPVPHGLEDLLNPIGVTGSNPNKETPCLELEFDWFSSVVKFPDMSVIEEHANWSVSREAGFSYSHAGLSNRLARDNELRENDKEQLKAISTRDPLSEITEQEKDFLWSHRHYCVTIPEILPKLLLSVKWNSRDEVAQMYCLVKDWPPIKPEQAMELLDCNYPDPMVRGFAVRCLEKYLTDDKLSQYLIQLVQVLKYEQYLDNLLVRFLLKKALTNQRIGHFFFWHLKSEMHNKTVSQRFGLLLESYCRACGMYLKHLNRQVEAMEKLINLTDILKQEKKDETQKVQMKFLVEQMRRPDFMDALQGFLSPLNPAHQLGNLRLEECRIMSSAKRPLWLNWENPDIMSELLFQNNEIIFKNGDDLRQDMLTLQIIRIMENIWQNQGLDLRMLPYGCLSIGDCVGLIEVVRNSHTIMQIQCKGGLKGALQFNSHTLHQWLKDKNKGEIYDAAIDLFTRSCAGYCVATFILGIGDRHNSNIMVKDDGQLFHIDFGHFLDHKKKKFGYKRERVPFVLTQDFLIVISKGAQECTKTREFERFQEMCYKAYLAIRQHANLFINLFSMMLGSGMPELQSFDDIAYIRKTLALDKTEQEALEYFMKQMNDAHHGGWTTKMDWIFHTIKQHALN
Chain of human Phosphodiesterase 4A1 (PDE4A1), PDE4A (gene 5141) (P27815 whole entry, looked up): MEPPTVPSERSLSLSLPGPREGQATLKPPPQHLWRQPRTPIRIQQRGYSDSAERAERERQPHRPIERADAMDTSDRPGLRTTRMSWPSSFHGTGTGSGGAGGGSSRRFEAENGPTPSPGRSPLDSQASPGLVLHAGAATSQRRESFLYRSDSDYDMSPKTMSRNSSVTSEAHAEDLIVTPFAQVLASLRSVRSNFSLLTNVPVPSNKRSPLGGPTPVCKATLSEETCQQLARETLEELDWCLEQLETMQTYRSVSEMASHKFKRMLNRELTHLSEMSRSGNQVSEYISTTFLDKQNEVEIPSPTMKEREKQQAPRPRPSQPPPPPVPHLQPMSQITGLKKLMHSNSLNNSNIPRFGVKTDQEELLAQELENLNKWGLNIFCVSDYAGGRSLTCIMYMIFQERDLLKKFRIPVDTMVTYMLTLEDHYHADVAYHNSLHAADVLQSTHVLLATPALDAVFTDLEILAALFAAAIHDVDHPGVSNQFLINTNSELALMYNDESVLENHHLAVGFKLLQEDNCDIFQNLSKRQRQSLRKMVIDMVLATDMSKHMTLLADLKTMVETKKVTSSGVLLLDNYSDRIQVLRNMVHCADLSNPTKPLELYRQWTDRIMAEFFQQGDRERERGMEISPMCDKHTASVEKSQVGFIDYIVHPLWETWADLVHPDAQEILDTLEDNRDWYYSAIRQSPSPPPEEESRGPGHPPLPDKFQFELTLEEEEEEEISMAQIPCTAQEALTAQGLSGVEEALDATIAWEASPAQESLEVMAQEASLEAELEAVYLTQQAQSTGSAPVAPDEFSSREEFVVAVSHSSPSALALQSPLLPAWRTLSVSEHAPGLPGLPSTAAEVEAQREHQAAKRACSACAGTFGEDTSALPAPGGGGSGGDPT
Chain of human Protein Tyrosine Phosphatase Non-receptor Type 1 (PTPN1), PTPN1 (gene 5770) (P18031 whole entry, looked up): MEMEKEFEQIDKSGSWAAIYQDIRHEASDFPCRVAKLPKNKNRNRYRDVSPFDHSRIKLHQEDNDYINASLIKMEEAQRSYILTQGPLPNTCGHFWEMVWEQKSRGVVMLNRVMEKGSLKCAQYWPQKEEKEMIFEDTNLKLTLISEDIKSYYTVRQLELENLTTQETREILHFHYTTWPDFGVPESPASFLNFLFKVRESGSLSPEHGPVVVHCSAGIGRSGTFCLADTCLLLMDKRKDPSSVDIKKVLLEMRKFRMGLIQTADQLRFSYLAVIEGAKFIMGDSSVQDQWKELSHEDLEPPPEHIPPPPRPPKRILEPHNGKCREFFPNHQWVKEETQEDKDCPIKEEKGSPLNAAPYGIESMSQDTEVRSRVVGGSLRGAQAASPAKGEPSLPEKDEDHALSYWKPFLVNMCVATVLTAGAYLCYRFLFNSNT
Chain of human Mitogen- and Stress-activated Protein Kinase-1 (Msk1), RPS6KA5 (gene 9252) (O75582 whole entry, looked up): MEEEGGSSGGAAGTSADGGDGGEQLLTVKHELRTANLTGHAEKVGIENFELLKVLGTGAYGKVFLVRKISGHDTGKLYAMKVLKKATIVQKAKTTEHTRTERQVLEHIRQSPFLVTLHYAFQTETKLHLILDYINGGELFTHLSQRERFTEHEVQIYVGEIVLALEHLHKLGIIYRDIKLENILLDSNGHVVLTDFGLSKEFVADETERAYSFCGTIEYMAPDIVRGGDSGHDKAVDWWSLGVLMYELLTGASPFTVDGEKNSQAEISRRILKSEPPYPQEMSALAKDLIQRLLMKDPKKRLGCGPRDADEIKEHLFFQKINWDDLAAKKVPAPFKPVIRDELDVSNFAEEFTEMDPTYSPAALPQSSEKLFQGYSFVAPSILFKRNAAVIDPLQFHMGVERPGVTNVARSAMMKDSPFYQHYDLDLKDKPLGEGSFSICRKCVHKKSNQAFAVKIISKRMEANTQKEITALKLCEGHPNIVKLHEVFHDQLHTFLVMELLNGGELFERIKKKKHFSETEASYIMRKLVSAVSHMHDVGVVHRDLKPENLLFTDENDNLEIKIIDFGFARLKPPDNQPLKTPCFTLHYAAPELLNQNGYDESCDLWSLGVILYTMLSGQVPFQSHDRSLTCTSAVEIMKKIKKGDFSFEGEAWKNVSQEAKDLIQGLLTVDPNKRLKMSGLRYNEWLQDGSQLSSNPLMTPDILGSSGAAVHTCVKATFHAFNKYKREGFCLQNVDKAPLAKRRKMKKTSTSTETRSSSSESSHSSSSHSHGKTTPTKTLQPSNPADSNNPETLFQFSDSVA

For the compound `CC1(C)C(C=C(Cl)Cl)C1C(=O)OCc1cccc(Oc2ccccc2)c1` (configuration not stated), in [1], the call was inactive.
Usually AC50 stands for the concentration giving half of the maximal activity seen. Turning to `O=C(O)C1(C(=O)Nc2ccc(Cl)cc2Cl)CC1`, the AC50 in [2] was 8.27 µM (active); in assay [5], 24.2 µM (active); in assay [6], 13 µM (active); in [7] it was 34.9 µM (active); in assay [8], 19.7 µM (active); in [9], 3.82 µM (active). Besides, the AC50 was 6.94 µM (active) in assay [10]; 25 µM (active) in assay [11]; 3.91 µM (active) in assay [12]; 3.23 µM (active) in [13]; 4.28 µM (active) in assay [14]. For the same compound, the compound was classed as inactive in assay [3] and in assay [4].
In the case of `CCSC(=O)N(CC(C)C)CC(C)C`, the result in assay [15] was inactive.
Turning to `COC(=O)c1c(Cl)nn(C)c1S(=O)(=O)NC(=O)Nc1nc(OC)cc(OC)n1`, in assay [6], the compound was classed as inactive.
For `CCCCC(CC)CN1C(=O)C2C3C=CC(C3)C2C1=O` (configuration not stated), the compound was classed as inactive in assay [1] and in assay [4].
With `c1ccc2[nH]c(-c3cscn3)nc2c1`, the half-maximal activity concentration (AC50) in [6] is 11.6 µM (active).
In the case of `C[C@]12CC[C@@H]3c4ccc(O)cc4C[C@@H](CCCCCCCCCS(=O)CCCC(F)(F)C(F)(F)F)[C@H]3[C@@H]1CC[C@@H]2O` (some centres not stated), the result in assay [1] and in assay [3] was inactive.
Consider `S=C(S)NCCNC(=S)S.[Mn+2].[S-]C([S-])=NCCN=C([S-])[S-].[Zn+2]`, for which the AC50 in [1] was 3.74 µM (active); in assay [3] it was 10.8 µM (active); in assay [4], 1.45 µM (active) and 9.58 µM (active); in assay [5], 3.82 µM (active) and 3.7 µM (active) and 10.6 µM (active); in assay [16], 20.5 µM (active); in assay [6], 12.5 µM (active) and 14.2 µM (active). Besides, the AC50 is 2.41 µM (active) and 17.6 µM (active) in [7]; 6.63 µM (active) and 14.6 µM (active) in [15]; 830 nM (active) and 1.81 µM (active) in assay [9]; 463 nM (active) and 603 nM (active) in assay [10]; 486 nM (active) and 1.35 µM (active) in [11]; 3.5 µM (active) and 7.66 µM (active) and 4.12 µM (active) in assay [12]. The AC50 in assay [17] was 25 µM (active); in [13] it was 183 nM (active) and 38.9 nM (active); in [14] it was 419 nM (active) and 26.1 nM (active); in assay [18] it was 3.57 µM (active) and 30.5 µM (active). Also, the call in assay [6] and in [15] was inactive.
For `CC(C)CCCCCCc1ccc(O)cc1`, the compound was called inactive in [4], in assay [5], in assay [6], in assay [8], in assay [9] and in [10]. In addition, the call in assay [12], in [17] and in assay [14] was inactive.
Turning to `CCOC(=O)c1ccc(O)cc1`, the compound was classed as inactive in assay [6] and in [19].
As to `CCCCOC(=O)[C@@H](C)Oc1ccc(Oc2ccc(C(F)(F)F)cn2)cc1`, the compound was called inactive in [1] and in [3].
